Shown are actives, neighbours in structure and some others; about 2.4% of the full set was active somewhere.
Cruzain inh Det: qHTS Assay for Promiscuous and Specific Inhibitors of Cruzain (with detergent); 200,000 tested, 0.43% active; AID 1478, 2009; Cruzipain (Trypanosoma cruzi), P25779; Potency, µM, inactives show max response, negative = inhibition, actives largely listed as inhibitors; purified cruzain, Z-FR-AMC fluorescence, 0.01% Triton;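 also: plate controls were neutral wells for no effect and buffer without enzyme for full effect; nearly all actives have a fitted effect of over 40% in size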
Target sequence (P25779 123-467 limits assumed): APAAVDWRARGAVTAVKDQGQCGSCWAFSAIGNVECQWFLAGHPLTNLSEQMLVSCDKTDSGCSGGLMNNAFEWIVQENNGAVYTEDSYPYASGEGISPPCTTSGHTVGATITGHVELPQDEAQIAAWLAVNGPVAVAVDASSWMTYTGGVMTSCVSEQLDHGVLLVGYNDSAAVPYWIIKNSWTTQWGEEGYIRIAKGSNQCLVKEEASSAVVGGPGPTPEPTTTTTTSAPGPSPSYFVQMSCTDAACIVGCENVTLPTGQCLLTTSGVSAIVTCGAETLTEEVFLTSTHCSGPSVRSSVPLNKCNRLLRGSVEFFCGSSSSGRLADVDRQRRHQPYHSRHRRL
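Detergent-containing arm of a paired screen for aggregation-based inhibition: 0.01% Triton X-100 present. Cruzain at 1.5 nM cleaved 2 uM Z-FR-AMC at pH 5.5 with 5 mM DTT; AMC fluorescence gain over 60 s measured activity.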
Cruzain inh noDet: qHTS Assay for Promiscuous and Specific Inhibitors of Cruzain (without detergent); Cruzipain (Trypanosoma cruzi), P25779; purified cruzain, Z-FR-AMC fluorescence, no detergent; Potency, µM, for inactives: max response, negative = inhibition, hits mostly inhibitors; 200,000 tested, 2.3% active; AID 1476, 2009;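 also: plate controls were enzyme without inhibitor for no effect and buffer without enzyme for full effect; nearly all actives have a fitted effect of over 40% in size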
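Purified cruzain at 1.5 nM, pre-incubated 15 min with compound at room temperature in 100 mM sodium acetate pH 5.5, 5 mM DTT, 0.00005% Triton X-100. Reaction started with 2 uM Z-FR-AMC; AMC fluorescence increase over 60 s gives rate.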
* = called active by the depositor; ? = inconclusive; ! = a repeat was not active. Calls follow the shape of the dose curve; as a rule, active = well fitted curve in the direction sought with a large enough effect; inconclusive = small, poorly fitted or top-dose-only effect, or another doubt; inactive = no such curve, though single readings can be large; an effect the other way counts as inactive or inconclusive. Potency is read from the fitted curve at half-maximal effect.

SMILES	Cruzain inh Det	Cruzain inh noDet
Cc1cnc(CNc2ncncc2-c2ccccc2C)cn1	2.9%	1.7%
O=C(NCc1ccco1)c1nc2ccccc2s1	-6.0%	-3.9%
CCOc1cccc(C(=O)NC(=S)Nc2ccc(N3CCCC3)cc2)c1	?	31.6µM*
CC1CCCCN1CCCNC(=O)c1cc(Sc2cccc(Cl)c2)nc2ccccc12 (configuration not stated)	1.6%	-12.1%
COc1ccc(CNC(=O)Cn2c(=O)c3cccn3c3cccnc32)cc1	-5.2%	-15.6%
COCCN1CCn2c(nc3cc(NC(=O)c4cccs4)ccc32)C1	4.9%	3.4%
COc1cc2c(cc1NC(=O)COC(=O)[C@@H](NC(=O)c1ccccc1F)C(C)C)oc1ccccc12	-10.4%	?
CCCN1CCN(c2ncnc3sc(C(=O)Nc4ccc(N(CC)CC)cc4C)c(C)c23)CC1	-1.5%	-22.0%
CC1CCCC(C)N1C(=O)CSc1nnc(NC(=O)Cc2cccs2)s1 (configuration not stated)	2.0%	3.7%
O=C1N=C(N2CCOCC2)S/C1=C\c1ccc(-c2ccccc2Cl)o1	-27.3%	31.6µM*
Cc1ccc2sc(NNC(=O)c3cc(-c4cccs4)nc4ccccc34)nc2c1C	0.3%	10µM*
COc1ccc(N=C2C(=Nc3ccc(OC)cc3)N(c3ccc(N(C)C)cc3)C(=S)N2c2ccc(OC)cc2)cc1	-5.0%	7.94µM*
CCC(C)NC(=O)C1CCN(C(=O)c2cc3sccc3n2Cc2ccc(Cl)cc2)CC1 (configuration not stated)	-4.2%	-4.2%
O=C1/C(=C/c2ccc(F)cc2)SC(=S)N1Nc1ncc(C(F)(F)F)cc1Cl	-7.7%	?
COc1cc2c(cc1NC(=O)C(C)OC(=O)/C=C/c1ccc(OC(F)F)cc1)oc1ccccc12 (configuration not stated)	-0.2%	31.6µM*
Cc1noc(/C=C/c2ccco2)c1S(=O)(=O)N1CCC(C(=O)Nc2ccc(F)cc2F)CC1	-10.5%	-16.7%
Cc1ccc2c(c1)cc1c(=O)n(Cc3cccc(Cl)c3)nc(C)n12	-2.5%	1.2%
COc1cc2ccc(=O)oc2cc1O	25.1µM*!	31.6µM*
O=C1OCCN1C(=O)[C@H]1[C@H](c2ccccc2)C(c2cccc(Cl)c2)=NN1c1ccccc1	-8.8%	?
Cc1cccc(C(=O)Nc2nnc(S(=O)(=O)N(C)c3ccccc3C)s2)c1	-1.7%	-4.0%
N#Cc1cc(-c2ccccc2)nnc1Sc1ccccc1	0.3%	25.1µM*
CC12CN3CC(C)(CN(C1)C3c1ccc(OCc3ccccc3)cc1)C2=O (configuration not stated)	2.4%	-3.5%
CCSc1ncc(Cl)c(C(=O)Nc2sc(C(C)=O)c(C)c2C(=O)OC)n1	-0.9%	2.4%
O=C(COc1ccc(/C=N/NS(=O)(=O)c2ccccc2)cc1)Nc1cccc(Cl)c1	-5.4%	-14.3%
CCC(=O)CC(c1ccccc1)c1c(O)c2ccccc2sc1=O (configuration not stated)	-13.9%	-9.9%
SMILES	Cruzain inh Det	Cruzain inh noDet
Cc1cccc(CCNc2nc3ccccc3n3nnnc23)c1	4.0%	-12.0%
COc1cc2c(cc1NC(=O)COc1ccc(Cl)cc1Br)oc1ccccc12	-1.7%	3.0%
CCn1c(O)c(/C=C2\C=Nc3ccccc32)sc1=Nc1ccc(C)cc1	3.5%	15.8µM*
N#C/C(=C\c1ccc(-c2ccc(Cl)c(C(=O)O)c2)o1)c1nc2ccccc2[nH]1	-2.5%	-5.3%
Cc1cccc(NC(=O)CSc2nc(-c3ccccc3)cn2-c2ccccc2)c1C	-1.4%	?
C=CC1=C(C)/C(=C/c2[nH]c(Cc3[nH]c(/C=C4\NC(=O)C(C)=C4C=C)c(C)c3CCC(=O)O)c(CCC(=O)O)c2C)NC1=O	-7.9%	?
CC1CN(C(=O)Nc2ccc(C(=O)NCc3cccc(F)c3)cc2)c2ccccc2S1 (configuration not stated)	-5.6%	?
C/C(=N\NC(=O)C(=O)Nc1cccc(C(F)(F)F)c1)c1ccc(Cl)s1	0.4%	15.8µM*
COc1cc2c(cc1NC(=O)c1cccnc1)oc1ccccc12	-8.4%	?
Cc1ccccc1NC(=O)CSc1nnc(COc2ccc(Cl)cc2)o1	-5.5%	?
COc1cc2nc(SCC(=O)Nc3c(C)cc(C)cc3C)n3nc(CCn4c(C)nc5ccccc54)nc3c2cc1OC	-0.8%	1.3%
Cc1cccc(OCCn2c(CCCO)nc3ccccc32)c1	2.5%	2.7%
O=C(/C=C/c1ccc2c(c1)OCO2)Nc1nc(-c2ccc(F)cc2F)cs1	-4.7%	7.94µM*
COc1ccc(/C=C2\SC(=S)N(NC(=O)c3csc4c3CCCC4)C2=O)cc1	2.1%	7.94µM*
Cc1cccc(N(C)C(=O)CCS(=O)(=O)c2ccc3c(c2)oc(=O)n3C)c1	-0.1%	0.8%
Cc1ccc(S(=O)(=O)c2nc(-c3ccc(F)cc3)oc2SCC(=O)c2ccccc2)cc1	-1.0%	?
Clc1cccc(N2CCN(c3nc4ccccc4n4nnnc34)CC2)c1	-3.0%	20µM*
CCc1ccc(-c2csc3[n+]2CCN3C(C)=O)cc1	17.8µM*	-21.4%
CCC(=O)Nc1ccc(C(=O)NNC(=O)C(c2ccccc2)c2ccccc2)cc1	-2.1%	?
Cc1cccc(NC(=S)N/N=C/c2cccc([N+](=O)[O-])c2)c1	-13.6%	1.3%
OB(O)c1cc2ccccc2o1	-2.0%	-3.0%
Cc1nn(Cc2c(F)c(F)c(F)c(F)c2F)c(C)c1NC(=O)c1cccc(COc2ccc(Cl)cc2)c1	2.8%	-12.6%
CCC(SC1=N/C(=C/c2ccccc2)C(=O)N1c1ccccc1)C(=O)Nc1cc(C)on1 (configuration not stated)	-1.3%	31.6µM*
O=C(CS(=O)(=O)c1nc(-c2ccc(Cl)cc2)cn1-c1ccccc1)Nc1ccc(F)cc1F	-21.8%	25.1µM*
CC(=O)c1ccc(N2CCN(C(=O)Nc3cn(CC(C)C)c(=O)c4ccccc34)CC2)cc1	-6.8%	-7.4%
SMILES	Cruzain inh Det	Cruzain inh noDet
COc1ccccc1[C@@H]1C(c2cccc(Cl)c2)=NN(c2ccc(Br)cc2)[C@H]1C(=O)N1CCOC1=O	0.3%	8.91µM*
O=S(=O)(Nc1cc(Sc2cccc3cccnc23)c(O)c2ccccc12)c1ccccc1	0.3%	3.16µM*
Cc1cccc(OCc2nnc(NC(=O)c3cccs3)s2)c1	3.0%	12.6µM*
COc1ccc(-n2ncc3c2ncn2nc(Cc4ccccc4)nc32)cc1	-0.7%	-10.0%
CC(=O)N1[C@H](C)C=C[C@]1(Cc1ccccc1)C(=O)NCc1ccc(C)o1	-0.6%	5.7%
CCOc1ccc(CCNC(=O)C2CCN(c3nnc(-n4cccc4)s3)CC2)cc1OCC	-5.4%	13.8%
CC(=O)Nc1ccc(S(=O)(=O)N2CCN(c3ccc(C)c(C)c3)CC2)cc1	0.8%	?
O=C(NCc1ccccc1Cl)c1cc2cccc3c2n1CCS3	-3.1%	?
Cc1ccccc1N=Nc1ccc(O)c2ncccc12	0.1%	20µM*
CC(C)(C)c1ccc(C(=O)Nc2ccc(C=C(C#N)C#N)cc2)cc1	-5.7%	31.6µM*
COc1ccc(-c2oc3ncn4nc(-c5ccccc5O)nc4c3c2-c2ccc(OC)cc2)cc1	1.4%	5.0%
